# Measured values as given in ChEMBL document CHEMBL3988442, “University of Dundee, Small-Polar-MMV Screening Library” (2021).
# Hit rate of the full screen: of about 53,000 compounds, about 900 (1.7%) showed an effect of 50% or more. Only a selection was taken, and strong results are over-represented in it overall.
# Tested on: Mycobacterium tuberculosis
# Assay: Cornell - Phenotypic assay to identify agents that inhibit growth of Mycobacterium tuberculosis
# Type: functional
# Set-up: scale not given: direction of the effect not stated beside the values
# Conditions: 10 mM as filed; unlikely as a test dose
row,SMILES,Percent Effect [%]
1,CCC(C)NC(=O)Nc1cccc(OC)c1 (stereo not drawn),-23.11
2,Cc1nnc(CN(Cc2cccc(Br)c2)C2CC2)o1,22.14
3,O=S(=O)(c1cccnc1)N1CCN(Cc2nc(-c3ccco3)cs2)CC1,31.36
4,CC(Cn1cccn1)NCc1nc(-c2cccs2)no1 (stereo not drawn),28.55
5,COCCNC(=O)c1sc2ccccc2c1C1CCC(CN)CC1.Cl (stereo not drawn),-3.556
6,CCOCC(=O)Nc1nccn1Cc1ccc(Br)cc1,58.9
7,COC(=O)CCC(=O)N(Cc1ccc2cc[nH]c2c1)C1CC1,90.28
8,CCCSc1ncccc1C(=O)NCc1ccc(N(C)C)cc1,-11.44
9,Cc1ccc(CN2CCN(CC3CC3)[C@@H]3CS(=O)(=O)C[C@@H]32)cc1C,21.5
10,O=C(NCCN1CCc2ccccc21)c1cc(-c2ccc(O)cc2)n[nH]1,53.46
11,NC(=O)C1=NC2=NS(=O)(=O)c3ccccc3N2N1Cc1ccc(Br)cc1,106.5
12,Cc1ccc(S(=O)(=O)Nc2ccc(-n3cccc3C(=O)O)c(C)c2)s1,77.19
13,CCCNC(=O)NC(C)c1ccccn1 (stereo not drawn),55.13
14,CSCC[C@H](NC(=O)CCn1ccc2c(Cl)cccc21)C(=O)O,15.96
15,Cn1cc(NC(=O)N2CCC(CN3CCCC3)CC2)ccc1=O,1.194
16,COc1cccc(CN2CCCCCC2c2cccs2)c1OC (stereo not drawn),35.04
17,OC1(CN2CCCC(Cn3cncn3)C2)CCCCC1 (stereo not drawn),2.144
18,NC(=O)c1ccc(OCC(=O)N2CCCC2c2ccc[nH]2)cc1 (stereo not drawn),-7.16
19,CC1(C)CC(N2Cc3nc(N)ncc3C2=O)CC(C)(C)N1,5.443
20,Cc1ccc(CN2CCc3onc(C(=O)Nc4cccnc4)c3C2)o1.O=C(O)C(F)(F)F.O=C(O)C(F)(F)F,61.31
21,O=C(c1nc(Cc2c[nH]c3ccccc23)no1)N1CCCCC1,-4.941
22,Fc1cccc(N2CCCC3(CN(Cc4cccnc4)CCO3)C2)c1.O=C(O)C(F)(F)F.O=C(O)C(F)(F)F.O=C(O)C(F)(F)F (stereo not drawn),54.92
23,CC(C)N(C)S(=O)(=O)N(C)Cc1ccc2c(c1)OCO2,-6.095
24,O[C@@H]1CN(c2cnc3ccccc3n2)CC[C@H]1c1ccc2c(c1)OCO2,102.9
25,Cc1cc(CN2CC[C@H]3C[C@@H](c4nc(C5CC5)cs4)O[C@@H]3C2)no1,0.1287
26,CC(=O)N1CCN(C(C)c2ccc(Br)cc2)CC1 (stereo not drawn),29.59

row,SMILES,Percent Effect [%]
1,CC[C@@H]1N(CC2CC2)CCC[C@]12CCC(=O)N2CCOC.O=C(O)C(F)(F)F,52.28
2,O=C(c1cc(-c2ccn(CC3CC3)n2)n2ccccc12)N1CCCO1,45.3
3,Cc1ncsc1C(=O)N1CCC(c2ncncc2-c2ccnc(N)c2)C1 (stereo not drawn),-0.8467
4,Cc1cc(=O)n2ncnc2n1CC(O)c1cc(F)ccc1F (stereo not drawn),-70.76
5,CC(=O)Nc1nc(C2CCN(CC(N)=O)CC2)cs1,1.083
6,Cc1nn2c(=O)/c(=C\c3cccs3)sc2nc1=O,10.56
7,O=C(CCSc1ccc2c(c1)OCCO2)NCC1CCS(=O)(=O)C1 (stereo not drawn),-7.695
8,Cc1nc([C@@H]2C[C@@H]3CCN(C(=O)Cc4ccsc4)C[C@H]3O2)no1,-0.3005
9,Cn1cccc1C(=O)N1CCC2(CC1)CN(S(C)(=O)=O)c1ccccc12,9.432
10,Cc1ccc(CSc2nc(N)cc(NCCS(=O)(=O)N(C)C)n2)cc1,52.28
11,COC(=O)c1sccc1S(=O)(=O)N1CCC(Oc2cccnn2)CC1,10.5
12,CC(C)c1cc(C(=O)N2CCN(c3ccncc3)CC2)n(C)n1,12.8
13,CSCCC1c2nc[nH]c2CCN1Cc1ccccc1C(F)(F)F (stereo not drawn),2.921
14,O=C(N1CCOCC1)[C@@]12CCO[C@@H]1CCN(C1CCCCC1)C2.O=C(O)C(F)(F)F,-10.99
15,COc1ccc(NC(=O)C2CC(=O)n3cnnc3S2)cc1 (stereo not drawn),106.3
16,CC(C)CCN1C[C@H]2C[C@H](C(=O)Nc3cccnc3)[C@@H](C1)O2.O=C(O)C(F)(F)F.O=C(O)C(F)(F)F,18.07
17,CN1CCC(c2cc(CCO)ncn2)C1 (stereo not drawn),-9.182
18,O=C(c1cc(-c2ccco2)cs1)N1CCCC1,81.62
19,Cc1cc(CN2CCN(CC3CC3)[C@@H]3CS(=O)(=O)C[C@@H]32)ccc1F,-1.418
20,CCn1cnnc1C1CCN(C(=O)c2cccc(C)c2C)CC1,-30.53
21,CN1C(=O)CCc2cc(NS(=O)(=O)Cc3cccc(F)c3)ccc21,1.464
22,CCN(CC(C)C#N)C(=O)CNc1ccc(C(N)=O)c(C)c1 (stereo not drawn),7.465
23,Cc1cc2nc(C(C)C)cc(NCc3ccncc3)n2n1,-23.44
24,COc1cc(N2C[C@@H]3COC[C@]3(COc3cccnc3)C2)ncn1.O=C(O)C(F)(F)F.O=C(O)C(F)(F)F,-11.05
25,CCc1ccc(NC(=O)c2ncc(C(N)=O)cc2Cl)cc1F,15.72
26,CCNC(=O)N1CCC(=Cc2ccccc2)CC1,31.8

row,SMILES,Percent Effect [%]
1,Cc1nn(CC(C)C)c(N(C)C)c1CNCc1ccnn1C,-14.58
2,COCCN1C(=O)C2(CCC(C(=O)Nc3cccc(C)c3)CC2)N=C1C (stereo not drawn),23.11
3,CCc1cnc(NC(=O)NC2CCN(C3CCCC3)CC2)s1,-3.242
4,COc1ccc(C(=O)NS(C)(=O)=O)cc1-c1ccccc1,36.61
5,O=C(c1cc(C2CC2)on1)N1CCC(Oc2ncccc2Br)CC1,83.65
6,CCN(CC)S(=O)(=O)N1CCCC1c1nnc2n1CCN(C)CC2 (stereo not drawn),42.64
7,COc1ccc(C(=O)NCCNC(=O)c2scnc2Cl)cc1,-54.01
8,CN(Cc1cncnc1)[C@@H]1CN(C(=O)C2CC2)[C@@H]2CCCO[C@H]12.O=C(O)C(F)(F)F,10.43
9,Cc1cc(-n2cnnn2)n2ncnc2n1,-30.4
10,FC(F)(F)c1ccc(-c2cc(NC3CCNCC3)nc3[nH]ccc23)nc1,3.154
11,CCC(=O)c1ccccc1NN1c2ccccc2C(=O)C1(C)OC (stereo not drawn),13.72
12,CCOc1cccc2c1OCC(C(=O)NC(C)Cn1cccn1)=C2 (stereo not drawn),7.345
13,O=C(O)C(F)(F)F.O=C(O)C(F)(F)F.c1cncc(-c2ccc3c(c2)CCC32CCN(Cc3ccco3)CC2)c1,82.31
14,Cc1ccc(-c2cc(N)c(=O)n(CC(=O)NCC3CC3)n2)s1,90.74
15,Cc1cc(C)nc(N2CCC(c3noc(C)n3)CC2)n1,-1.548
16,CC(C)CN1CCC(c2nc3ccc(NC(C)C)cn3n2)CC1.O=C(O)C(F)(F)F.O=C(O)C(F)(F)F,2.767
17,CC(Cn1cccn1)NCc1nc(-c2ccc3c(c2)OCO3)no1 (stereo not drawn),3.313
18,CN(C)c1ccc(C2CCN(c3cnccn3)CC2)nc1,63.52
19,Cc1nc(NCc2ccccc2)cc(C(C)Cn2nc(C)c(C)c2C)n1 (stereo not drawn),27.52
20,Cc1cc(NC(=O)CN2CCN(C3CCCC3)C(=O)C2)nn1C,12.31
21,O=C(CNc1ccc(OCC2CCOCC2)cc1)NCc1ccco1,31.46
22,CN(CC(=O)N(CCC#N)c1ccccc1)C1CCc2ccccc21 (stereo not drawn),6.676
23,CN(Cc1nccs1)c1nc(-c2ccccn2)nc2c1CCNCC2,28.38
24,O=C(Cc1nc(-c2ccncc2)n[nH]1)N1CCOCC1,-3.393
25,Cc1ccc(S(=O)(=O)Nc2cccnc2O)cc1C,-38.51
26,NC(=O)C1CCN(C(=O)NC2CCN(CC3CCCC3)C2)CC1 (stereo not drawn),21.86

row,SMILES,Percent Effect [%]
1,CS(=O)(=O)N1CCCCCC1c1cc(-c2ccc(F)cc2)no1 (stereo not drawn),7
2,Cc1cccc(NC(=O)N2CCC3(CCC(C(=O)N(C)C)O3)CC2)c1 (stereo not drawn),-3.897
3,CN(Cc1cccc(F)c1)C(=O)CN1CCCCC1Cn1cncn1 (stereo not drawn),-21.34
4,NC(=O)C1CCCN(c2ccc(CNC(=O)c3csnn3)cc2)C1 (stereo not drawn),-20.12
5,Cc1ccnn1CCC(=O)N1CCCC[C@@]2(C)[C@@H]1CCC(=O)N2C,-72.7
6,CSC(C)CCN(Cc1ccccn1)Cc1sccc1C (stereo not drawn),52.37
7,CC(C)CCNC(=O)c1csc(NC2CC2)n1,27.3
8,COc1ccc(Cl)cc1S(=O)(=O)N(C)CC(N)=O,28.08
9,Fc1ccc(Sc2ccccc2CNC2=NCCN2)cc1.I,18.51
10,COC1COC2(CCN(Cc3ccccc3F)CC2)C1.O=C(O)C(F)(F)F (stereo not drawn),10.15
11,Cc1cc(=O)[nH]c(-n2nc(-c3ccccc3)cc2N)n1,94.92
12,CN(C)[C@@H]1CN(Cc2ccc(O)cc2)C[C@H]1c1cn(C)c2ccccc12.Cl,-25.68
13,Cc1cc(CN2CCN(C(C)c3nc(C(C)C)no3)CC2)no1 (stereo not drawn),-1.591
14,CC(=O)N1CCCC1c1cccc(Oc2ccccc2F)n1 (stereo not drawn),16.34
15,O=C(CC1CCCC1)NCCS(=O)(=O)N1CCN(c2ccccn2)CC1,-6.415
16,COc1c(Br)c(C(=O)NC2CC2)nn1C,20.51
17,Cc1cccc2nc(CNC(=O)N3CCC(N4CC=CC4)C3)cn12 (stereo not drawn),20.26
18,CCOc1cccc(COC(=O)c2cc(Cl)ccn2)n1,14.29
19,Clc1ccc(Cc2nc(CNCCn3cccn3)cs2)cc1,60.1
20,Cc1noc(NC(=O)c2ccc(C#N)cc2)n1,13.91
21,Cc1cccc2c1cnn2CCC(=O)NCc1csc(C2CC2)n1,28.59
22,CCn1cc2c(n1)C(COC)CN(Cc1ccoc1)C2 (stereo not drawn),-14.11
23,O=C(NCCc1c[nH]c2ccccc12)C1(n2cnnn2)CCCCC1,25.7
24,CC(C)Cc1noc(-c2ccc(NCc3noc(C(C)C)n3)nc2)n1,44.87
25,CCc1sc(-c2nnc(CNCCn3cc(C)cn3)o2)cc1C,69.26
